This is part of a sample that, as a whole, favours compounds with a hit. Of some 83,000 tested, about 20% had one in any assay.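 In brief: 96-well plates, 48 h treatment, single concentration, percent growth endpoint.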 A number with no mark means an inactive call. The source made the active and inactive calls. Rule for the calls: active = growth percent below 10; inactive = the rest.
tested on: NCI-H522 lung; assay: NCI-60 one-dose screen, 48 h (100 = growth as untreated, 0 = no growth, -100 = all killed); conditions: 10 µM unless noted

| Structure (SMILES) | growth |
| --- | --- |
| CN(C[C@H]1Cc2c(cccc2N2CCN(c3ncccn3)CC2)CN1)[C@H]1CCCc2cccnc21 | 52.6% |
| COc1ccc(-c2cnoc2-c2ccc(OC)cc2O)cc1 | -16% (active) |
| COc1ccc(/C=N\NC(=O)CN2CCN(c3cc4c(cc3F)c(=O)c(C(=O)N/N=C/c3ccc(OC)c(OC)c3)cn4C3CC3)CC2)cc1OC | 7.49% (active) |
| C1=Cc2ccccc2N(c2nnc(-c3ccccc3)o2)c2ccccc21 | 92.8% |
| COc1ccc(-c2nc3sc(-c4cc(OC)c(OC)c(OC)c4)nn3c2/C=C2/C(=O)Nc3ccc(F)cc32)cc1 | 8.56% (active) |
| O=C(Oc1ccccc1[N+](=O)[O-])C1CCCN1C(=O)OCc1ccccc1 (stereo not drawn) | 101% |
| CC(C)(C)OC(=O)NC(CSCc1ccccc1)C(=O)ON1C(=O)CCC1=O (stereo not drawn) | 91.5% |
| O=S(=O)(NCCCNc1nccc(-n2ccc3cccnc32)n1)c1ccc(Br)cc1 | 92.6% |
| COc1ccc(/C=C2\Oc3cc(OCCCN4CCCC4)ccc3C2=O)cc1 | 85.7% |
| Cc1csc(NC(c2ccc(Br)cc2)c2c(C)nc3ccccn23)n1 (stereo not drawn) | 89.3% |
| Cn1c(=O)cc(NC(=O)CN2CCN(c3cc4c(cc3F)c(=O)c(C(=O)O)cn4C3CC3)CC2)[nH]c1=O | 91.7% |
| CC(C)(C)n1cc(-c2ccnc(NCCNS(=O)(=O)c3ccc(F)cc3)c2)c(-c2cccc(O)c2)n1 | 50.4% |
| CC(C)(C)n1cc(-c2ccnc(NCCNS(=O)(=O)c3ccc(Cl)cc3)c2)c(-c2cccc(O)c2)n1 | 68% |
| O=C1Nc2ccc3c(c2/C1=C\c1cc2c(cc1Br)OCO2)OCO3 | 16.4% |
| Cc1ccc(N2CCN(C(C)C(N)=O)CC2)cc1 (stereo not drawn) | 90.7% |
| COc1cc(NC(N)=NCCC(C)(C)Oc2ccc(C(F)(F)F)cc2)ncc1C#N | -83.7% (active) |
| CCc1ccc(-c2ccc(=O)n(-c3ccc(S(N)(=O)=O)cc3)n2)cc1 | -33.6% (active) |
| CC[N+](CC)=c1cc2oc3cc(N(C)C)ccc3nc-2cc1C | -43.8% (active) |
| COc1cccc(-c2nc3sccn3c2-c2ccnc(NCCCNS(=O)(=O)c3ccc(F)cc3)c2)c1 | 29.3% |
| N[C@H]1CN(C(=O)c2cc3cc(Br)c(F)c(F)c3[nH]2)C[C@@H]1O | 95.1% |

| Structure (SMILES) | growth |
| --- | --- |
| O=C(N/N=C/C=C\c1ccccc1)C(=O)N/N=C/C=C/c1ccccc1 | 124% |
| O=C(O)COc1ccc(-c2cssc2=S)cc1 | 85.6% |
| CCOC(=O)c1c(NS(=O)(=O)c2ccc(C)cc2)sc2c1CCC1(C2)OCCO1 | 79.6% |
| Cc1nc2ncccc2nc1Nc1ccc(S(=O)(=O)Nc2ccccn2)cc1 | 81.6% |
| Fc1ccc(Nc2ncnc3ccc(-c4cnc5[nH]ccc5c4)cc23)cc1Cl | -33.3% (active) |
| COc1ccc(C2C(C#N)=C(N)Oc3c2ccc2ccccc32)cc1 (stereo not drawn) | 3.93% (active) |
| COc1ccc(C(=O)N2NC(=O)/C(=C/c3cn(-c4ccccc4)nc3-c3ccccc3)N=C2c2ccccc2)cc1 | 95.9% |
| C=C1C(=O)O[C@H]2[C@H]1CC/C(Cn1cc(CNC(=O)Cc3cn(C(=O)c4ccc(Cl)cc4)c4ccc(OC)cc34)nn1)=C\CC[C@@]1(C)O[C@@H]21 | -50.7% (active) |
| CCCCC(CC)OC(=O)C(Br)CC (stereo not drawn) | 103% |
| O=C1/C(=C/c2ccccc2)Oc2ccc(O)c(I)c21 | 84% |
| COC(=O)c1cc2cc(-c3ccc(OC)cc3)cnc2[nH]1 | -52.2% (active) |
| c1coc(CNc2ccnc(Nc3ccc(OCCN4CCCCC4)cc3)n2)c1 | 85.3% |
| COc1ccc2[nH]c(C(=O)OCc3ccc4c(Cl)cc(Cl)c(O)c4n3)cc2c1 | -76.8% (active) |
| CCOC(=O)C1CCNC(=O)C1=O (stereo not drawn) | 116% |
| O=C(O)C1CCCCN1c1nc(Cl)nc(Cl)n1 (stereo not drawn) | 93.3% |
| C=C1CCC2C(C)(CO)C(O)CCC2(C)C1CC(NCc1ccccc1)C1=CCOC1=O (stereo not drawn) | 89.9% |
| CCCCCCCCCCCC(=O)NCCC[N+](C)(C)CC(=O)[O-] | 80% |
| CN(CCCCCl)P(=O)(OCc1ccc([N+](=O)[O-])o1)C(F)(F)C[C@H](NC(=O)CNC(=O)c1ccc(N=[N+]=[N-])cc1)C(=O)NCCc1ccc(O)cc1 (stereo partly drawn) | -66.9% (active) |
| NC(N)=Nc1nc2ccccc2o1 | 107% |

tested on: A549/ATCC NSCLC; assay: as above; conditions: 10 µM unless noted

| Structure (SMILES) | growth |
| --- | --- |
| CN(C[C@H]1Cc2c(cccc2N2CCN(c3ncccn3)CC2)CN1)[C@H]1CCCc2cccnc21 | 25.7% |
| COc1ccc(-c2cnoc2-c2ccc(OC)cc2O)cc1 | 40.9% |
| COc1ccc(/C=N\NC(=O)CN2CCN(c3cc4c(cc3F)c(=O)c(C(=O)N/N=C/c3ccc(OC)c(OC)c3)cn4C3CC3)CC2)cc1OC | 48.6% |
| C1=Cc2ccccc2N(c2nnc(-c3ccccc3)o2)c2ccccc21 | 92.6% |
| COc1ccc(-c2nc3sc(-c4cc(OC)c(OC)c(OC)c4)nn3c2/C=C2/C(=O)Nc3ccc(F)cc32)cc1 | -63.6% (active) |
| O=C(Oc1ccccc1[N+](=O)[O-])C1CCCN1C(=O)OCc1ccccc1 (stereo not drawn) | 98.5% |
| CC(C)(C)OC(=O)NC(CSCc1ccccc1)C(=O)ON1C(=O)CCC1=O (stereo not drawn) | 106% |
| O=S(=O)(NCCCNc1nccc(-n2ccc3cccnc32)n1)c1ccc(Br)cc1 | 107% |
| COc1ccc(/C=C2\Oc3cc(OCCCN4CCCC4)ccc3C2=O)cc1 | 90.6% |
| Cc1csc(NC(c2ccc(Br)cc2)c2c(C)nc3ccccn23)n1 (stereo not drawn) | 87.6% |
| Cn1c(=O)cc(NC(=O)CN2CCN(c3cc4c(cc3F)c(=O)c(C(=O)O)cn4C3CC3)CC2)[nH]c1=O | 98.8% |
| CC(C)(C)n1cc(-c2ccnc(NCCNS(=O)(=O)c3ccc(F)cc3)c2)c(-c2cccc(O)c2)n1 | 47.5% |
| CC(C)(C)n1cc(-c2ccnc(NCCNS(=O)(=O)c3ccc(Cl)cc3)c2)c(-c2cccc(O)c2)n1 | 51.8% |
| O=C1Nc2ccc3c(c2/C1=C\c1cc2c(cc1Br)OCO2)OCO3 | 27.9% |
| Cc1ccc(N2CCN(C(C)C(N)=O)CC2)cc1 (stereo not drawn) | 113% |
| COc1cc(NC(N)=NCCC(C)(C)Oc2ccc(C(F)(F)F)cc2)ncc1C#N | -42.6% (active) |
| CCc1ccc(-c2ccc(=O)n(-c3ccc(S(N)(=O)=O)cc3)n2)cc1 | 18% |
| CC[N+](CC)=c1cc2oc3cc(N(C)C)ccc3nc-2cc1C | 36.5% |
| COc1cccc(-c2nc3sccn3c2-c2ccnc(NCCCNS(=O)(=O)c3ccc(F)cc3)c2)c1 | 23.2% |
| N[C@H]1CN(C(=O)c2cc3cc(Br)c(F)c(F)c3[nH]2)C[C@@H]1O | 101% |

| Structure (SMILES) | growth |
| --- | --- |
| O=C(N/N=C/C=C\c1ccccc1)C(=O)N/N=C/C=C/c1ccccc1 | 109% |
| O=C(O)COc1ccc(-c2cssc2=S)cc1 | 97.6% |
| CCOC(=O)c1c(NS(=O)(=O)c2ccc(C)cc2)sc2c1CCC1(C2)OCCO1 | 103% |
| Cc1nc2ncccc2nc1Nc1ccc(S(=O)(=O)Nc2ccccn2)cc1 | 101% |
| Fc1ccc(Nc2ncnc3ccc(-c4cnc5[nH]ccc5c4)cc23)cc1Cl | -50.1% (active) |
| COc1ccc(C2C(C#N)=C(N)Oc3c2ccc2ccccc32)cc1 (stereo not drawn) | 57.1% |
| COc1ccc(C(=O)N2NC(=O)/C(=C/c3cn(-c4ccccc4)nc3-c3ccccc3)N=C2c2ccccc2)cc1 | 91.6% |
| C=C1C(=O)O[C@H]2[C@H]1CC/C(Cn1cc(CNC(=O)Cc3cn(C(=O)c4ccc(Cl)cc4)c4ccc(OC)cc34)nn1)=C\CC[C@@]1(C)O[C@@H]21 | 68.4% |
| CCCCC(CC)OC(=O)C(Br)CC (stereo not drawn) | 103% |
| O=C1/C(=C/c2ccccc2)Oc2ccc(O)c(I)c21 | 103% |
| COC(=O)c1cc2cc(-c3ccc(OC)cc3)cnc2[nH]1 | 24.9% |
| c1coc(CNc2ccnc(Nc3ccc(OCCN4CCCCC4)cc3)n2)c1 | 92.5% |
| COc1ccc2[nH]c(C(=O)OCc3ccc4c(Cl)cc(Cl)c(O)c4n3)cc2c1 | 5.45% (active) |
| CCOC(=O)C1CCNC(=O)C1=O (stereo not drawn) | 109% |
| O=C(O)C1CCCCN1c1nc(Cl)nc(Cl)n1 (stereo not drawn) | 101% |
| C=C1CCC2C(C)(CO)C(O)CCC2(C)C1CC(NCc1ccccc1)C1=CCOC1=O (stereo not drawn) | 99.9% |
| CCCCCCCCCCCC(=O)NCCC[N+](C)(C)CC(=O)[O-] | 105% |
| CN(CCCCCl)P(=O)(OCc1ccc([N+](=O)[O-])o1)C(F)(F)C[C@H](NC(=O)CNC(=O)c1ccc(N=[N+]=[N-])cc1)C(=O)NCCc1ccc(O)cc1 (stereo partly drawn) | 99% |
| NC(N)=Nc1nc2ccccc2o1 | 109% |

Reference: PubChem BioAssay (NCI)
